# Reference: the supplement of paper PMC10849652
# About 7,900 targets were measured; listed, in parts, are those with a hit and a random draw of the rest. About 0.6% of all pairs of compound and target were hits. A number with no mark means an inactive call.
# Columns and labels:
# Test in all cases: log2 fold change, soluble protein after heating vs DMSO (PISA); higher = thermal stabilisation; K562 cells, 10 uM, 30 min; active = over 0.2 and 3.5 SD of the protein, either way, in both replicates (recomputed)
# YAE1 = YAE1 (UniProt Q9NRH1)
# How it was run: (§1)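 K562 cells at 2×10^6 cells/mL were treated with 10 μM compound for 30 min. Aliquots were heated for 3 min across 48°C-58°C, pooled, and extracted in PBS with 0.5% NP-40 at 4°C; soluble protein was the supernatant after 21,000xg for 90 min. Soluble protein was quantified by TMTpro 16plex LC-MS/MS with channel sums equalised, and reported as log2 fold change in thermal stability against DMSO controls, with values from duplicates.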
# YBX1 = YBX1 (UniProt P67809)
# How it was run: as §1
# YES1 = YES1 (UniProt P07947)
# How it was run: as §1
# YIPF4 = YIPF4 (UniProt Q9BSR8)
# How it was run: as §1
# YIPF5 isoform 3 = YIPF5 isoform 3 (UniProt Q969M3)
# How it was run: as §1
# YIPF6 = YIPF6 (UniProt Q96EC8)
# How it was run: as §1
# YLPM1 = YLPM1 (UniProt P49750)
# How it was run: as §1
# YOD1 = YOD1 (UniProt Q5VVQ6)
# How it was run: as §1
# YPEL5 = YPEL5 (UniProt P62699)
# How it was run: as §1
# YWHAB = YWHAB (UniProt P31946)
# How it was run: as §1
# YWHAQ = YWHAQ (UniProt P27348)
# How it was run: as §1
# YWHAZ [1] = target: YWHAZ (UniProt P63104)
# How it was run: as §1
# YY1 = YY1 (UniProt P25490)
# How it was run: as §1
# ZADH2 = ZADH2 (UniProt Q8N4Q0)
# How it was run: as §1
# ZBTB21 = ZBTB21 (UniProt Q9ULJ3)
# How it was run: as §1
# ZBTB43 = ZBTB43 (UniProt O43298)
# How it was run: as §1
# ZC3H18 = ZC3H18 (UniProt Q86VM9)
# How it was run: as §1
# ZBTB17 isoform 2 = ZBTB17 isoform 2 (UniProt Q13105)
# How it was run: as §1
# YWHAZ [2] = target: YWHAZ (UniProt E7ESK7)
# How it was run: as §1
# YY1, sequence (P25490 whole entry, looked up): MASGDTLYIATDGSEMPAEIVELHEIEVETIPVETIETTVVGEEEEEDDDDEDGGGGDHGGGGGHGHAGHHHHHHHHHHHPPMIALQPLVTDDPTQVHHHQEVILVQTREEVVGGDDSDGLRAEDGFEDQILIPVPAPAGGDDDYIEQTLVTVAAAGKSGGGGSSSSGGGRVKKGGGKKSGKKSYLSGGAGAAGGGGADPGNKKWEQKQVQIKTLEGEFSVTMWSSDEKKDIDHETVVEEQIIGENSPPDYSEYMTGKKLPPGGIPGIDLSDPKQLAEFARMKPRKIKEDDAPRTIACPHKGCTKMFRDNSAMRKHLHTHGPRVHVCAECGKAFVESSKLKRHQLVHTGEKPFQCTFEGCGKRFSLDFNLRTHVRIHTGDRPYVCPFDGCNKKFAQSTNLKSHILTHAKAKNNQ
# YBX1, sequence (P67809 whole entry, looked up): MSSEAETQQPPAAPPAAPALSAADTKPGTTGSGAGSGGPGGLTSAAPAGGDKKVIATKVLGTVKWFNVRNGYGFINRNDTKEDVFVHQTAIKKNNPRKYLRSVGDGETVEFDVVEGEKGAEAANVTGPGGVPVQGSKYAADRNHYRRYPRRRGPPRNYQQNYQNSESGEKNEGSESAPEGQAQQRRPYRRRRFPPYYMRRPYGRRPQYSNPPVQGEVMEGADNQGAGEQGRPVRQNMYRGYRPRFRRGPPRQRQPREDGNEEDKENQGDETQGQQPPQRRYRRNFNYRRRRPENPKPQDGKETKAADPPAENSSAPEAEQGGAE
# YWHAB, sequence (P31946 whole entry, looked up): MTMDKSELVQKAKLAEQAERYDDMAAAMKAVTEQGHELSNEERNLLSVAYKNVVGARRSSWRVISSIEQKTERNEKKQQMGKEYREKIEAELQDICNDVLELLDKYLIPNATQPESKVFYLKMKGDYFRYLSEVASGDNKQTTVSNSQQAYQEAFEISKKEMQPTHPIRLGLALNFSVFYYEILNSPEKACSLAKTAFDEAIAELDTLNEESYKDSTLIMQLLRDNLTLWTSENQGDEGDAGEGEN
# ZC3H18, sequence (Q86VM9 whole entry, looked up): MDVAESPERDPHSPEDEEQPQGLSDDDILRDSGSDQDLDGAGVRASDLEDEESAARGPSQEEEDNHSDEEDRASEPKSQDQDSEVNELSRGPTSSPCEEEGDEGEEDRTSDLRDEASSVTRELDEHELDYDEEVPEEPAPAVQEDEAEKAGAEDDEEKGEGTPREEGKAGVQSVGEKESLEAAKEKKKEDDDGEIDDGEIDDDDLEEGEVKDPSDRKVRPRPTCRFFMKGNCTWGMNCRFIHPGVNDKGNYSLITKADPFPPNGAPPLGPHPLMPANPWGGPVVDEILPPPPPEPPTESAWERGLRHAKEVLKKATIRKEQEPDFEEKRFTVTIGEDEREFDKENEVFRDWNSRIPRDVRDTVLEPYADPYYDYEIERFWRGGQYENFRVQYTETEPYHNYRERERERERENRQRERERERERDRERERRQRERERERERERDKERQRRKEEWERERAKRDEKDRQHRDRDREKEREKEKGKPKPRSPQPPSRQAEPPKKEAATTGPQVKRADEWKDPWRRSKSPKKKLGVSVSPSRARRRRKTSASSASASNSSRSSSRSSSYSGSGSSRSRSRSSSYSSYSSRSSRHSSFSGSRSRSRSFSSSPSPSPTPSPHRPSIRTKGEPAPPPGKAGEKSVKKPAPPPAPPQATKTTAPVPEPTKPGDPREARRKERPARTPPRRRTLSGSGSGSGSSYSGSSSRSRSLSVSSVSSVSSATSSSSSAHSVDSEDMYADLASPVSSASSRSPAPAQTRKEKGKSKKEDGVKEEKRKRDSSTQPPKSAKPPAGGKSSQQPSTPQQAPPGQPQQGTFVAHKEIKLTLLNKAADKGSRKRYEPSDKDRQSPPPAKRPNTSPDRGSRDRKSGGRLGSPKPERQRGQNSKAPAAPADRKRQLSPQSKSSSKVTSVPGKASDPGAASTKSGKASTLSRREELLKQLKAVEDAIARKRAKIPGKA
# YAE1, sequence (Q9NRH1 whole entry, looked up): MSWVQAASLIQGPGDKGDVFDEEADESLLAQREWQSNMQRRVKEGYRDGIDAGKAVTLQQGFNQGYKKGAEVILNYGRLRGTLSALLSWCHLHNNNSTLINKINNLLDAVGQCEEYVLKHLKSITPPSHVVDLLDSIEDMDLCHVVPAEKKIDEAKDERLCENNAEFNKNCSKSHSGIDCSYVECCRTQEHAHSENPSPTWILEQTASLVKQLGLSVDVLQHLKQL
# YWHAQ, sequence (P27348 whole entry, looked up): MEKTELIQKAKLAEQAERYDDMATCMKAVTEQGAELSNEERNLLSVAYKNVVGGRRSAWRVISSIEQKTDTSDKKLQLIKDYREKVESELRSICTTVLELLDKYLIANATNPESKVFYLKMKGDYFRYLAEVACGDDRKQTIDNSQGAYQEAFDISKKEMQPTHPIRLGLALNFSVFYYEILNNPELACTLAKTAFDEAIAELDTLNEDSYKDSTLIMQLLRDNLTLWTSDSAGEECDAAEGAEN
# ZADH2, sequence (Q8N4Q0 whole entry, looked up): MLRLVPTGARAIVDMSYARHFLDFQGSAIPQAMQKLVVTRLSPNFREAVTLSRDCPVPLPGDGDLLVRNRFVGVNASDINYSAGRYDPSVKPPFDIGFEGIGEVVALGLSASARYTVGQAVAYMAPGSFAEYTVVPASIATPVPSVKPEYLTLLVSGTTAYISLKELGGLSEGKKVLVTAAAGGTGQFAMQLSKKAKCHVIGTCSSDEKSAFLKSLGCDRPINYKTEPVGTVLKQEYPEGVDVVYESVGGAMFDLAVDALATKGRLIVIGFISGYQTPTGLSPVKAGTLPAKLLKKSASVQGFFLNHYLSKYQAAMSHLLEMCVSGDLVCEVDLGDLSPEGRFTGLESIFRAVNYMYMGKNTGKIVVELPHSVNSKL
# ZBTB17 isoform 2, sequence (Q13105 whole entry, looked up, canonical isoform): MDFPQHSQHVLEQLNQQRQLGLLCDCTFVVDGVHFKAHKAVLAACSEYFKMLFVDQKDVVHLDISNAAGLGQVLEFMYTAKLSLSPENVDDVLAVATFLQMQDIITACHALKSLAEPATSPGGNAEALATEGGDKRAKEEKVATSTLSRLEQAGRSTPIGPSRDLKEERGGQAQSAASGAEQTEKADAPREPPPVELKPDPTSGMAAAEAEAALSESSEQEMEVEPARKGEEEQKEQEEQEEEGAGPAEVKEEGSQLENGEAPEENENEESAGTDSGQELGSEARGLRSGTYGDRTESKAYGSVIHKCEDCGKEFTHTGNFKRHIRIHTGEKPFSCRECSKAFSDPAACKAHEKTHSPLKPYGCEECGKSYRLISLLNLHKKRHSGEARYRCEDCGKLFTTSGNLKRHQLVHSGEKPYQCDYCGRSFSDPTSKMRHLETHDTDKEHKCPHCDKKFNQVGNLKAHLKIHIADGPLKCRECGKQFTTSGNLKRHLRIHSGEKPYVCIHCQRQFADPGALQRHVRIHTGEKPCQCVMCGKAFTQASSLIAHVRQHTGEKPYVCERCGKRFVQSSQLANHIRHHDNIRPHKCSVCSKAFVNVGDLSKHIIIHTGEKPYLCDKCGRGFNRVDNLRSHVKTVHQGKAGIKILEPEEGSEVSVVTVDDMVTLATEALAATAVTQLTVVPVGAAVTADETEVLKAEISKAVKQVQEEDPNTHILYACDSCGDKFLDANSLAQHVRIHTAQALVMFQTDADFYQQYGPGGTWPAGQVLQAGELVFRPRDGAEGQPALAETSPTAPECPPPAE
# YIPF6, sequence (Q96EC8 whole entry, looked up): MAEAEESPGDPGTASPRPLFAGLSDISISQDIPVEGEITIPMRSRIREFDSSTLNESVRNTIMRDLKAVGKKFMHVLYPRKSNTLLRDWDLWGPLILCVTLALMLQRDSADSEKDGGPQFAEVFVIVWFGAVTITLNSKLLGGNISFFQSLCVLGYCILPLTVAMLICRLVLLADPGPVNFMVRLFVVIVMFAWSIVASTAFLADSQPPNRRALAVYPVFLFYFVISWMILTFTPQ
# YWHAZ (UniProt P63104), sequence (P63104 whole entry, looked up): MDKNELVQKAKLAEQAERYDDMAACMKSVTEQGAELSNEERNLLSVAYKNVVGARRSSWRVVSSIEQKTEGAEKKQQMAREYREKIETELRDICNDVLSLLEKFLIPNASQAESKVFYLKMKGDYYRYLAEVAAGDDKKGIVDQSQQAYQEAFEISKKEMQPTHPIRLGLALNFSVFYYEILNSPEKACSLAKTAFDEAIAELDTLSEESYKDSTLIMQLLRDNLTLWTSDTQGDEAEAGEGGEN
# YES1, sequence (P07947 whole entry, looked up): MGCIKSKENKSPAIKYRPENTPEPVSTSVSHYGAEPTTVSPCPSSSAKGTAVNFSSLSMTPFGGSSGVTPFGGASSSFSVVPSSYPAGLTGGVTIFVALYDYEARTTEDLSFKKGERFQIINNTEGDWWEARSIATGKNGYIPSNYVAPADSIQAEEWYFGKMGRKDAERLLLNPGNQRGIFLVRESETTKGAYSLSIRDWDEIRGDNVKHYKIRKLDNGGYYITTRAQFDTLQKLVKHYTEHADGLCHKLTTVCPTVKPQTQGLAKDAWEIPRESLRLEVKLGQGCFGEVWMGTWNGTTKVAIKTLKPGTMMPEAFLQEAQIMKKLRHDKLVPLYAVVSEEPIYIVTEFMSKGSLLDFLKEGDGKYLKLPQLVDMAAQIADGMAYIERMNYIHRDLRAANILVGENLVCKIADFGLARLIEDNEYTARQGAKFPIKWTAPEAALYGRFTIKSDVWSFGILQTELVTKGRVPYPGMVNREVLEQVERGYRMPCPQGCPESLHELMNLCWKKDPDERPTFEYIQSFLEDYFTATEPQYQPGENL
# YIPF5 isoform 3, sequence (Q969M3 whole entry, looked up, canonical isoform): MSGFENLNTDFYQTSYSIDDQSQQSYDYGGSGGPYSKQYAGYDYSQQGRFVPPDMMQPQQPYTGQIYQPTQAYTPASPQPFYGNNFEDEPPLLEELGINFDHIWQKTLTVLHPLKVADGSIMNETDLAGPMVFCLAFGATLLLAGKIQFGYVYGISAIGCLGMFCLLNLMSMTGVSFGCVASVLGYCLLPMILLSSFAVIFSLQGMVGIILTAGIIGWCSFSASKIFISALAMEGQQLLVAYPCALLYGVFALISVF
SMILES,log2 fold change (YAE1),log2 fold change (YBX1),log2 fold change (YES1),log2 fold change (YIPF4),log2 fold change (YIPF5 isoform 3),log2 fold change (YIPF6),log2 fold change (YLPM1),log2 fold change (YOD1),log2 fold change (YPEL5),log2 fold change (YWHAB),log2 fold change (YWHAQ),log2 fold change (YWHAZ [1]),log2 fold change (YY1),log2 fold change (ZADH2),log2 fold change (ZBTB21),log2 fold change (ZBTB43),log2 fold change (ZC3H18),log2 fold change (ZBTB17 isoform 2),log2 fold change (YWHAZ [2])
CC1=C(C(=O)Nc2cc3cn[nH]c3cc2F)C(c2ccc(C(F)(F)F)cc2)CC(=O)N1 (stereo unspecified),-0.001,0.044,-0.012,-0.019,-0.007,0.055,-0.01,0.023,0.058,0.001,0.107,0.058,0.059,-0.014,0.033,-0.04,0.022,,
Cc1ncc(-c2ccnc(Nc3ccc(S(C)(=O)=O)cc3)n2)n1C(C)C,0.042,0.013,-0.051,-0.005,-0.03,-0.023,-0.011,-0.018,0.036,0,-0.026,-0.003,-0.207,0.066,0.061,0.16,-0.162,,
COC(=O)[C@H](CCSC)NC(=O)c1ccc(NC[C@@H](N)CS)cc1-c1ccccc1,0.059,0.113,-0.006,0.088,0.046,0.041,-0.014,-0.016,-0.23,0.016,0.019,-0.002,0.014,0.052,-0.022,0.018,0.045,,
CNC(=O)c1ccccc1Nc1nc(Nc2ccc(N3CCOCC3)cc2OC)ncc1Cl,-0.002,0.01,-0.623 (active),0.062,0.088,-0.006,-0.006,0.011,0.08,0.019,0.049,-0.013,-0.046,-0.051,-0.012,-0.007,-0.01,-0.041,
C#Cc1cccc(Nc2ncnc3cc(OCCOC)c(OCCOC)cc23)c1 [erlotinib],0.055,-0.173,-0.145,0.004,0.011,-0.017,0.084,0.064,0.049,0.011,-0.07,0.011,-0.019,0.005,0.235,0.081,-0.066,-0.048,
CS(=O)(=O)N1CCN(Cc2cc3nc(-c4cccc5[nH]ncc45)nc(N4CCOCC4)c3s2)CC1 [pictilisib],0.021,0.033,0.093,0.15,0.027,0.107,0.065,-0.001,0.172,0.002,-0.142,-0.037,-0.021,0.14,-0.035,0.027,-0.019,,
CON(C)C(=O)N1N=C(c2cc(F)ccc2F)S[C@@]1(CCCN)c1ccccc1 [filanesib],0.133,0.202,,0.077,0.017,-0.08,0.083,-0.067,0.413,-0.044,-0.086,-0.027,-0.006,0.065,0.075,-0.024,0.217,-0.026,
O=C(CCCCCCC(=O)Nc1ccccc1)NO [vorinostat],0.044,-0.056,0.069,-0.046,0.156,-0.035,0.024,0.033,0.028,-0.02,0.39,-0.013,0.134,0.002,0.079,-0.005,0.091,,
CN1CCC(CNc2ccc3ncc(-c4cccc(OC(F)(F)F)c4)n3n2)CC1,0.057,0.348,-0.326,0.101,-0.288,0.155,-0.113,-0.305 (active),-0.094,-0.042,0.585,0.035,-0.21,0.023,-0.149,0.032,-0.044,,
CCn1cc(-c2ccnc3[nH]c(-c4cccc(CN(C)C)c4)cc23)c(-c2ccc(NC(=O)N(C)C)cc2)n1,-0.015,0.249,-0.241,0.037,0.06,0.103,-0.012,-0.101,-0.072,0.014,0.143,-0.042,0.002,0.13,-0.073,0.028,0.068,,
Cc1cc(Nc2cc(CN3CCOCC3)c3nc(C)c(Cc4ccc(Cl)cc4F)n3n2)n[nH]1 [gandotinib],0.007,0.334,-0.447,-0.086,-0.1,-0.019,-0.117,-0.149,-0.095,-0.25 (active),-0.071,0.084,-0.012,0.128,0.074,0.043,0.017,,
COc1cc2ncnc(Nc3ccc(F)c(Cl)c3)c2cc1OCCCN1CCOCC1 [gefitinib],-0.016,-0.096,-0.045,0.038,0.024,0.005,0.002,0.006,-0.239,-0.001,0.007,0.005,-0.076,-0.029,-0.125,0.025,-0.033,,
O=C(Nc1cccc(Nc2ncc(Br)c(NCCc3cnc[nH]3)n2)c1)N1CCCC1,-0.084,0.103,-0.139,-0.033,0.033,-0.013,-0.083,-0.012,,0.006,-0.089,0.011,-0.065,0.001,0.107,-0.052,-0.126,-0.014,-0.031
Cc1ccc(NC(=O)c2cccc(C(C)(C)C#N)c2)cc1Nc1ccc2ncn(C)c(=O)c2c1,0.056,0.041,,0.013,0.042,-0.131,-0.095,0.067,-0.131,0.016,0.184,0.025,0.035,0.453 (active),-0.03,0.004,0,0.018,
